In the library only some 1.5% were active in any assay of this set; here they are far more common.
DUSP1 inh: MKP-1 phosphatase inhibitors, primary screen, biochemical, in vitro | Dual specificity protein phosphatase 1 (Homo sapiens), P28562 | recombinant MKP-1, OMFP hydrolysis fluorescence | inhibition, %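 (compounds tested at a single concentration somewhere between 10 and 100 µM)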 | hit rate 0.15% among 65,000;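 active = inhibition above about 50%, limit read from the data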
HePTP inh: inhibitors of human HePTP phosphatase, primary screen, biochemical, absorbance, leukemia target; Tyrosine-protein phosphatase non-receptor type 7 (Homo sapiens), P35236; recombinant HePTP phosphatase activity, OD absorbance; inhibition, % at 20 µM; hit rate 0.64% among 110,000; AID 521, 2006; in the data active = inhibition above about 50%
PLAP act: PLAP enzyme activators, biochemical, luminescence, HTS. purified PLAP enzyme, luminescent substrate read-out; stronger effect = higher value. activation fold at 20 µM. hit rate 1.2% among 96,000. AID 696, 2007; in the data active = activation fold above about 2
Cdc25B block: inhibitors of Cdc25B phosphatase catalytic domain, primary screen, biochemical, OMFP fluorescence. inhibition, %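 (compounds tested at 10 µM final in the well)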. recombinant Cdc25B, OMFP fluorescence Ex485/Em525. M-phase inducer phosphatase 2 (Homo sapiens), P30305. hit rate 0.1% among 65,000; in the data active = inhibition above about 50%
TNAP act DEA: human TNAP enzyme activators, primary screen, biochemical, luminescent, intermediate phosphate acceptor level; purified TNAP, CDP-star luminescence, 100 mM DEA, 30 min; stronger effect = higher value; scale: 0 levamisole-inhibited, 1 vehicle-only enzyme; activation factor at 20 µM; 64,000 tested, under 10 active;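 active = activation factor of at least 2 at 20 µM, relative to controls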
Target sequence (P05186 whole entry, looked up): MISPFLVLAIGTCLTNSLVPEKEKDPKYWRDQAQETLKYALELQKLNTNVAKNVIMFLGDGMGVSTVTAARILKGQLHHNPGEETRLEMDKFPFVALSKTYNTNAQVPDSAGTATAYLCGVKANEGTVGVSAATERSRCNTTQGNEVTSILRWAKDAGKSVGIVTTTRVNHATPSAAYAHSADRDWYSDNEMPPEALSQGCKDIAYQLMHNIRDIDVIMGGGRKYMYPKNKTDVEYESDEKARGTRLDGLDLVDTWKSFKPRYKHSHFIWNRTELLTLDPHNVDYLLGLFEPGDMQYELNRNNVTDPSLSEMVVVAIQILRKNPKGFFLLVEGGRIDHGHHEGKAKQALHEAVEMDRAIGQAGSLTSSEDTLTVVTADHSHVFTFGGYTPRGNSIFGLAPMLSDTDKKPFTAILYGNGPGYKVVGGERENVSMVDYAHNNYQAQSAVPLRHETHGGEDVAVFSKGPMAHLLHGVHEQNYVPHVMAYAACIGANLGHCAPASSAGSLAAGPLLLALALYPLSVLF
Hsp90 inh: tumor Hsp90 inhibitors, primary screen, cell lysate, fluorescence polarization, NCI-N417 lysate; Heat shock protein HSP 90-alpha (Homo sapiens), P07900; Cy3B-geldanamycin FP displacement; inhibition, % at 30 µM; hit rate 0.35% among 64,000;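 active = inhibition above 50%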
Numbers stand for hits; - = inactive; . = not tested or not shown; ! = a repeat was not active.

SMILES | DUSP1 inh | HePTP inh | PLAP act | Cdc25B block | TNAP act DEA | Hsp90 inh
O=C(Nc1ccccn1)c1cc(-c2ccccc2)nc2ccccc12 | . | - | . | . | . | .
C=CCc1ccc(OCCCCN2CC(C)OC(C)C2)c(OC)c1 (centres undefined) | . | . | 2 | . | . | .
COc1ccc(N2C(=O)CN=C2Nc2nc(C)cc(C)n2)cc1 | - | - | 2.3 | - | - | -
COc1ccc(-n2c(COc3cccc(C)c3)nnc2SCC(=O)NCc2ccco2)cc1 | - | - | - | - | - | -
Cc1ccc(S(=O)(=O)NCc2nc3ccccc3[nH]2)cc1 | - | - | 2.3 | - | - | -
O=C(NCCCN1CCc2ccccc2C1)Nc1ccc(Br)cc1 | . | . | 2.3 | . | . | .
O=C(Nc1cccc(Cl)c1)N1CCN(Cc2ccc3c(c2)OCO3)CC1 | . | - | . | . | . | .
CCOc1cc(C2c3c(n[nH]c3C)C(=O)N2c2ccc(Br)cc2)ccc1O (centres undefined) | - | - | 2.3 | - | - | -
COc1ccc(/C=C/C(=O)Nc2ccc(OC(F)(F)F)cc2)cc1 | . | - | . | . | . | .
Cc1ccc(CNCc2cc3c(C(C)(C)C)nn(-c4ccccc4)c3[nH]c2=O)cc1 | . | . | 2.1 | . | . | .
Cc1nnc(SCC(=O)N2CCN(S(=O)(=O)c3ccc(Cl)cc3)CC2)[nH]c1=O | - | - | - | - | - | -
CCOC(=O)c1c(NC(=O)C2C3CCC(O3)C2C(=O)O)sc2c1CCC(CC)C2 (centres undefined) | . | 103 | . | . | . | .
O=C1c2ccccc2C(Nc2ccc3c(c2)OCO3)N1Cc1ccc2c(c1)OCO2 (centres undefined) | - | - | - | - | - | 51
CCOC(=O)c1c(C)sc(Sc2ccc(Br)cc2[N+](=O)[O-])c1OC(C)=O | . | - | . | . | . | .
CC1C(C(=O)N(C=O)c2ccccc2F)C2C=CC1C21CC1 (centres undefined) | . | - | . | . | . | .
O=[N+]([O-])c1cccc2c1NC(c1ccc(F)cc1)C1CC=CC21 (centres undefined) | . | - | . | . | . | .
O=C(O)c1ccc(Cl)c(-c2ccc(/C=N\Nc3ccc([N+](=O)[O-])cn3)o2)c1 | . | 53.8 | . | . | . | .
CCOC(=O)C1=C(O)/C(=C/c2cccc(Br)c2)SC1=Nc1ccccc1 | . | - | . | . | . | .
CCOC(=O)c1ccc(Nc2cc(C)nc3ncnn23)cc1 | - | - | 2 | - | - | -
COc1ccc(-c2nn(C)c3sc(C(=O)NCc4ccco4)cc23)cc1OC | - | - | - | - | - | -
N/C(=N\N=C\c1c(O)ccc2ccccc12)c1nonc1N | . | - | . | . | . | .
Cc1cc2nc(CCN(C(=S)NCC(C)C)C3CCCC3)[nH]c2cc1C | . | . | 2.4 | . | . | .
Oc1ccc(-c2nc(-c3ccc(O)c(O)c3)cs2)cc1 | - | - | - | - | - | 99.4
COC(=O)c1ccc(-c2ccc(/C=N\Nc3ccc([N+](=O)[O-])cn3)o2)cc1 | . | - | . | . | . | .
O=[N+]([O-])c1ccc(C2Nc3c(cccc3[N+](=O)[O-])C3C=CCC32)cc1 (centres undefined) | . | - | . | . | . | .
SMILES | DUSP1 inh | HePTP inh | PLAP act | Cdc25B block | TNAP act DEA | Hsp90 inh
CC(=O)NS(=O)(=O)c1ccc(NC(=O)/C=C/c2ccc(F)cc2)cc1 | . | 73.5 | . | . | . | .
CCCCCCCCCCSc1n[nH]c(NC(C)=O)n1 | . | . | 2.9 | . | . | .
COC(=O)C1=C(C)NC(C)=C(C(=O)OC)C1c1ccc(OC)cc1 | . | - | . | . | . | .
Cc1nc(CSc2nc3[nH]ncc3c(=O)n2-c2ccccc2)cs1 | - | - | 2.3 | - | - | -
CC(NC(=O)c1ccccc1Cl)c1ccccc1 (centres undefined) | . | 98 | . | . | . | .
O=c1[nH]c(-c2ccccn2)nc2ccccc12 | - | - | 2.4 | - | - | -
CC1=CC(C)(C)N(CC(=O)c2ccc([N+](=O)[O-])cc2)c2ccccc21 | . | - | . | . | . | .
Cc1nn2c(-c3cccc(NC(=O)c4ccco4)c3)nnc2c2ccccc12 | 51 | . | - | - | . | -
O=C(Oc1c(CN2CCOCC2)cc(Cl)c2cccnc12)c1ccc(F)cc1 | - | - | 2 | - | - | -
COc1cc(CNCc2ccccn2)ccc1OCc1c(Cl)cccc1Cl | . | . | 2 | . | . | .
CCc1c(C)sc(NC(=O)c2ccc(OC)cc2)c1C(N)=O | . | - | . | . | . | .
CC(=O)Nc1ccc(NS(=O)(=O)c2cccc3c2C(=O)c2ccccc2C3=O)cc1 | . | 102 | . | . | . | .
CCOc1ccccc1C1C(C(=O)OCc2ccc(OC)cc2)=C(C)NC2=C1C(=O)CC(C)(C)C2 (centres undefined) | . | - | . | . | . | .
Cc1ccc(N2C(=O)c3n[nH]c(C)c3C2c2ccccn2)cc1 (centres undefined) | - | - | - | - | - | -
CC1(C)Cc2c(sc3ncnc(NCc4ccccc4)c23)CO1 | . | 105.1 | . | . | . | .
CCOC(=O)c1c(-c2cccs2)csc1NC(=O)CNCCN1CCOCC1 | . | . | 2 | . | . | .
CCOc1cc(CNc2ncnc3nc[nH]c23)ccc1OC | - | - | 2.2 | - | - | -
CCC1CCc2c(sc(NC(=O)c3ccc(Br)o3)c2C(=O)OC)C1 (centres undefined) | . | 104 | . | . | . | .
Cc1cc(C)c2c(c1)C1C=CCC1C(c1ccc(S(=O)(=O)N3CCOCC3)cc1)N2 (centres undefined) | . | . | - | . | . | .
O=C(CCCSc1nc2ccccc2[nH]1)Nc1nnc(-c2ccccc2)o1 | - | . | 2.1 | - | . | -
O=C(Nc1nc2ccc3ccccc3c2s1)c1ccc(Cl)s1 | . | 104 | . | . | . | .
CC(C)CC(=O)NC(NC(=O)CC(C)C)c1cccc([N+](=O)[O-])c1 | . | 56 | . | . | . | .
O=c1[nH]c2cc(C(F)(F)F)ccc2n1-c1cc(C(F)(F)F)ccc1O | . | . | . | . | . | 59
O=C1/C(=C\c2ccc(-c3ccc([N+](=O)[O-])cc3Br)o2)Sc2ccccc21 | . | - | . | . | . | .
COC(=O)c1ccc(C2c3c(n[nH]c3C)C(=O)N2c2ccc(C)cc2)cc1 (centres undefined) | - | - | 2.3 | - | - | -
SMILES | DUSP1 inh | HePTP inh | PLAP act | Cdc25B block | TNAP act DEA | Hsp90 inh
O=C(C(Sc1ccccc1)c1ccccc1)N1CCN(c2ccccc2F)CC1 (centres undefined) | . | . | - | . | . | .
O=C1/C(=C\c2cc([N+](=O)[O-])c(Cl)cc2Cl)Sc2ccccc21 | . | - | . | . | . | .
O=C1NC(=O)N(c2ccc(Cl)cc2)C(=O)/C1=C/c1ccc(I)o1 | . | 96 | . | . | . | .
CCOc1ccc2ccc(OCC)c(/C=c3\sc4nc5ccccc5n4c3=O)c2c1 | . | - | . | . | . | .
O=C(O)c1cc(-c2ccc(Cl)cc2)n[nH]1 | - | - | - | - | - | -
O=C(COc1cccc2ccccc12)NNC(=O)[C@@H]1CCCC[C@@H]1C(=O)O | . | . | 2 | . | . | .
Cc1ccsc1C(=O)NNC(=S)NCC(C)C | . | . | 2.2 | . | . | .
CCOc1ccc(/C=C(\NC(=O)c2cccc(Br)c2)C(=O)N2CCCCCC2)cc1 | . | - | . | . | . | .
O=C(CCOc1ccccc1)Nc1cccc([N+](=O)[O-])c1 | . | 92 | . | . | . | .
Cc1ccc(NC(=O)/C(=C\c2ccccc2)NC(=O)c2ccccc2I)cc1 | . | - | . | . | . | .

Source: PubChem BioAssay
